Measurements as given in PubChem BioAssay (NCATS).
“And” between values parts separate entries of the source, which are not always exact repeats. Equal values may be shown once. Results filed as inconclusive are left out. The source made the active and inactive calls. Unless noted, calls come from the whole dose curve; as a rule, active = well fitted curve in the direction sought with a large enough effect; inconclusive = small, poorly fitted or top-dose-only effect, or another doubt; inactive = no such curve, though single readings can be large; an effect the other way counts as inactive or inconclusive.

Assays:
[1] = target: Estrogen receptor (Homo sapiens) (UniProt P03372); test: qHTS assay for small molecule agonists of estrogen receptor alpha signaling (AID 588514; calls by dose curve;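 note: 0% = vehicle only and 100% = reference agonist; nearly all actives have a fitted effect of over 70% in size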); conditions: ER-alpha-UAS-bla HEK293, beta-lactamase ratio, 18 h; series mostly up to 76.8 µM
Summary of the method: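 Fluorescence from CCF4 cleavage reports ER-alpha-driven beta-lactamase expression in HEK 293 cells treated 18 hrs at 37 C. Data normalized to 17-beta-estradiol (20 nM) and DMSO, fitted to Hill equation.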

[2] = target: Glucocorticoid receptor (Homo sapiens) (UniProt P04150); test: qHTS assay for small molecule agonists of glucocorticoid receptor signaling (AID 588532; active = well fitted curve in the direction sought with a large enough effect in the signal ratio, with a control signal flat; the % refers to the signal ratio;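 note: 100% = dexamethasone at 0.1 µM and 0% = DMSO only wells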); conditions: HeLa MMTV-bla, beta-lactamase ratio, agonist, 18 h; stronger effect = higher value; percent of dexamethasone control, DMSO zero
Summary of the method: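 MMTV-bla HeLa beta-lactamase reporter cells in 1% charcoal/dextran FBS medium, compounds up to 92 uM for 18 h at 37 C, CCF4 readout; normalized to 0.1 uM dexamethasone (100%), EC50 and efficacy from Hill fits.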

[3] = target: Glucocorticoid receptor (Homo sapiens) (UniProt P04150); test: qHTS assay for small molecule antagonists of glucocorticoid receptor signaling (AID 588533; active = well fitted inhibition curve with a large enough effect in the signal ratio, with a control signal flat, not every such curve was filed as active; the % refers to the signal ratio;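 note: cells stimulated with 2 nM dexamethasone as agonist; % is set by controls: 0 for no effect and ±100 for the full control effect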); conditions: HeLa MMTV-bla, GRE beta-lactamase ratio, antagonist mode, 18 h; series mostly up to 76.8 µM
Summary of the method: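 Antagonist-mode qHTS: compound titrations added to GRE-bla HeLa cells, then dexamethasone 2 nM final; 18 h, 37 C. CCF4 FRET fluorescence normalized to dexamethasone and DMSO; IC50 from Hill fit.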

[4] = qHTS assay for small molecule antagonists of peroxisome proliferator-activated receptor delta signaling (AID 588535); conditions: HEK293T PPARd-UAS-bla, beta-lactamase FRET ratio, 18 h; 460 nm channel;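 note: cells co-treated with a PPAR-delta agonist as stimulator during compound exposure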
Summary of the method: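 Beta-lactamase reporter read-out (405 nm excitation, 460/530 nm emission) after CCF4 loading for 2 hrs at RT. HEK293T PPAR-delta-UAS-bla cells, 2% charcoal/dextran FBS, compounds for 18 hrs at 37 C. Hill fit gave IC50 and efficacy.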

[5] = target: Peroxisome proliferator-activated receptor gamma (Homo sapiens) (UniProt P37231); test: qHTS assay for small molecule agonists of peroxisome proliferator-activated receptor gamma signaling (AID 588536; active = well fitted curve in the direction sought with a large enough effect in the signal ratio, with a control signal flat, not every such curve was filed as active; the % refers to the signal ratio;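 note: 0% = DMSO basal wells and 100% = rosiglitazone at 2 µM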); conditions: HEK293 PPARg-UAS-bla, beta-lactamase ratio, 16 h, percent of rosiglitazone response, DMSO as zero; series mostly up to 76.7 µM
Summary of the method: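 This is an agonist-mode beta-lactamase reporter assay in HEK293 PPAR-gamma-UAS-bla cells with 1% charcoal/dextran FBS. Compound titrations ran 16 h at 37 C before CCF4 detection. EC50 and efficacy are Hill fits scaled to 2 uM rosiglitazone (100%) and DMSO basal.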

[6] = target: Vitamin D3 receptor (Homo sapiens) (UniProt P11473); test: qHTS assay for small molecule agonists of vitamin D receptor signaling (AID 588543; calls by dose curve;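 note: 0% = DMSO basal and 100% = reference agonist control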); conditions: HEK293T VDR-UAS-bla, beta-lactamase ratio, 16 h; series mostly up to 76.8 µM
Summary of the method: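 VDR-UAS-bla HEK293T cells, 2000/well, 2% charcoal-stripped FBS; compound titration 16 h at 37 C; CCF4 beta-lactamase ratio read. Normalized to 50 nM 1-alpha,25-dihydroxyvitamin D3 (100%) and DMSO; Hill fit gives EC50, efficacy.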

[7] = qHTS assay for small molecule agonists of retinoid X receptor alpha signaling (AID 588544; calls by dose curve;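 for activation: 0% = DMSO basal wells and 100% = reference agonist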); conditions: HEK293T RXRa-UAS-bla, beta-lactamase reporter, 18 h; 530 nm emission
[8] = target: Retinoic acid receptor RXR-alpha (Homo sapiens) (UniProt P19793); test: as above; conditions: HEK293T RXRa-UAS-bla, beta-lactamase reporter, 18 h; series mostly up to 76.7 µM
[9] = target: Thyroid hormone receptor beta (Homo sapiens) (UniProt P10828); test: qHTS assay for small molecule agonists of thyroid hormone receptor beta signaling (AID 588545; calls by dose curve); conditions: TR-UAS-bla GripTite HEK 293, beta-lactamase ratio, agonist mode, 18 h; series mostly up to 76.7 µM
Summary of the method: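 Cells (2500/well) were seeded, incubated 4 hrs at 37 C, dosed with a compound series, incubated 18 hrs, loaded with CCF4 dye for 2 hrs at RT, then read for fluorescence. Data were scaled between DMSO (0%) and 10 nM T3 (100%).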

[10] = qHTS assay for small molecule antagonists of retinoid X receptor alpha signaling (AID 588546; active = well fitted inhibition curve with a large enough effect in the signal ratio, with a control signal flat, not every such curve was filed as active; the % refers to the signal ratio;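 note: cells stimulated with 9-cis-retinoic acid as agonist; % is set by controls: 0 for no effect and ±100 for the full control effect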); conditions: HEK293T RXRa-UAS-bla, beta-lactamase ratio, antagonist mode; measured here: W530 green channel, cytotoxicity proxy
Summary of the method: (§1)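 Beta-lactamase reporter inhibition, read as CCF4 fluorescence ratio (ex 405, em 460/530 nm) after 2 h at RT. HEK293T UAS-bla cells, 2500/well, were stimulated with 9-cis-RA at 500 or 100 nM final alongside test compound for 18 h at 37 C.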

[11] = target: Retinoic acid receptor RXR-alpha (Homo sapiens) (UniProt P19793); test: as above; conditions: HEK293T RXRa-UAS-bla, beta-lactamase ratio, antagonist mode
Summary of the method: as §1

[12] = qHTS assay for environmental chemicals that activate the Aryl hydrocarbon Receptor (AhR) signaling pathway (AID 651777); conditions: 1A2-DRE human hepatoma cells, luciferase, 24 h; activation: stronger effect = higher value; note: % of control where 0% means no effect; nearly all actives have a fitted effect of over 15% in size
Summary of the method: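 Luminescence (One-Glo, 30 min, room temperature) reports AhR-driven luciferase in stably transfected human hepatoma cells bearing DRE and CYP1A2 promoter. Cells (1,200/well) were treated with compound for 24 hr at 37 C in qHTS format.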

[13] = target: Peroxisome proliferator-activated receptor alpha (Homo sapiens) (UniProt Q07869); test: qHTS assay for small molecule agonists of the peroxisome proliferator-activated receptor alpha (PPARalpha) signaling pathway (AID 651778); conditions: PathHunter PPARalpha complementation, chemiluminescence, 6 h; max response: stronger effect = higher value; note: % of control where 0% means no effect
Summary of the method: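 Enzyme-fragment complementation assay in which ligand-bound PPARalpha translocates and forms an active enzyme that generates chemiluminescence. Cells were plated overnight, exposed to compound for 6 hr at 37 C, and then given detection reagent for 60 min at room temperature.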

[14] = qHTS assay for small molecule agonists of the antioxidant response element (ARE) signaling pathway measured by Nrf2-dependant transcriptional activity (AID 720636; active = well fitted curve in the direction sought with a large enough effect in the repeat runs; an effect the other way counts as inactive or inconclusive; note: % of control where 0% means no effect); conditions: ARE-luc HepG2, Nrf2 luciferase reporter, 16 h; series mostly up to 92.4 µM
Summary of the method: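 Nrf2-dependent transcription read as ONE-Glo luciferase signal from ARE-luc HepG2 reporter cells after 16 hr compound treatment at 37 C, 5% CO2, in assay medium with 1% dialyzed FBS.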

[15] = qHTS assay for small molecule agonists of the antioxidant response element (ARE) signaling pathway measured by Nrf2-dependant transcriptional activity - cell viability counter screen (AID 720653; active = well fitted curve in the direction sought with a large enough effect in the repeat runs; an effect the other way counts as inactive or inconclusive; note: % is set by controls: 0 for no effect and ±100 for the full control effect); conditions: ARE-bla HepG2 viability, CellTiter-Glo ATP luminescence, 16 h; max response: stronger effect = lower value
Summary of the method: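 ARE-bla HepG2 cells treated with compounds for 16 h at 37C; this counter screen measures viability as intracellular ATP by CellTiter-Glo luminescence after 30 min at room temperature.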

[16] = qHTS assay for cell viability of HEK293 cells (AID 743288); conditions: ATP luminescence (CellTiter-Glo), 18 h; max response: stronger effect = lower value; note: nearly all actives have a fitted effect of over 50% in size; note: potency is the fitted concentration of half-maximal effect
Summary of the method: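 Steps: plate 2,000 parental HEK293 cells per well; incubate ≥5 h, 37 C; add compounds in DMSO; incubate 18 h, 37 C; add CellTiter-Glo; wait 30 min at room temperature; read luminescence.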

[17] = qHTS assay for cell viability of the p53RE-bla HCT-116 cell line (AID 743292); conditions: p53RE-bla HCT-116 viability, ATP luminescence, 16 h; series mostly up to 95 µM; note: nearly all actives have a fitted effect of over 55% in size; note: potency is the fitted concentration of half-maximal effect
Summary of the method: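 ATP-based luminescent viability (CellTiter-Glo, 30 min RT) after 16 h compound treatment at 37 C of p53RE-bla HCT-116 cells, seeded at 4,000 cells/well and rested 5 h before dosing.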

[18] = target: Nuclear receptor subfamily 1 group I member 2 (Rattus norvegicus) (UniProt Q9R1A7); test: qHTS assay for small molecule activators of the rat pregnane X receptor (rPXR) signaling pathway (AID 651751; call rule not given here; note: 0% is about no effect); conditions: rPXR reporter cells, luciferase (One-Glo), 24 h
[19] = qHTS assay for small molecule activators of the human pregnane X receptor (PXR) signaling pathway (AID 720659; call rule not given here; note: 0% is about no effect); conditions: DPX-2 HepG2 CYP3A4-luciferase, 24 h; series mostly up to 92.3 µM
[20] = target: Thyroid hormone receptor beta (Homo sapiens) (UniProt P10828); test: qHTS assay for small molecule antagonists of thyroid hormone receptor beta signaling (AID 588547; active = well fitted inhibition curve with a large enough effect in the signal ratio, with a control signal flat, not every such curve was filed as active; the % refers to the signal ratio;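 note: cells stimulated with 0.4 nM T3 agonist during compound exposure; % is set by controls: 0 for no effect and ±100 for the full control effect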); conditions: TR-UAS-bla HEK293, beta-lactamase ratio, antagonist mode, 18 h
Summary of the method: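 TR-UAS-bla GripTite HEK293 cells in 2% charcoal/dextran FBS medium; compounds 0.59 nM to 92 uM with T3 at 0.4nM final, 18 h at 37 C. Beta-lactamase read by CCF4 fluorescence (460/530 nm); Hill fits gave IC50 and efficacy.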

Peroxisome proliferator-activated receptor alpha (Homo sapiens), sequence (Q07869 whole entry, looked up, the tested form may be a part): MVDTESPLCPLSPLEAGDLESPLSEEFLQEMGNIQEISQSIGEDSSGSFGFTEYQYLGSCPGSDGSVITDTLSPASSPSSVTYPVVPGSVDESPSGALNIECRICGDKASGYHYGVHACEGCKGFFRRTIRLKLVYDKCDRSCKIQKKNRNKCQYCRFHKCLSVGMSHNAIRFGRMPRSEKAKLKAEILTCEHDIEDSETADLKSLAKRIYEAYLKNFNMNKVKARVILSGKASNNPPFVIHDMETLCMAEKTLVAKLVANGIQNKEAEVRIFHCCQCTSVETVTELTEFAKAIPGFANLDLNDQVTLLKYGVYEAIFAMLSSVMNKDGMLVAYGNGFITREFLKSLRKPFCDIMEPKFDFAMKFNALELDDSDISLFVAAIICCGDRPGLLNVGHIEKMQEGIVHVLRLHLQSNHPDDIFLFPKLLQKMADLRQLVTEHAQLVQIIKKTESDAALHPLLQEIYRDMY
Glucocorticoid receptor (Homo sapiens), sequence (P04150 whole entry, looked up): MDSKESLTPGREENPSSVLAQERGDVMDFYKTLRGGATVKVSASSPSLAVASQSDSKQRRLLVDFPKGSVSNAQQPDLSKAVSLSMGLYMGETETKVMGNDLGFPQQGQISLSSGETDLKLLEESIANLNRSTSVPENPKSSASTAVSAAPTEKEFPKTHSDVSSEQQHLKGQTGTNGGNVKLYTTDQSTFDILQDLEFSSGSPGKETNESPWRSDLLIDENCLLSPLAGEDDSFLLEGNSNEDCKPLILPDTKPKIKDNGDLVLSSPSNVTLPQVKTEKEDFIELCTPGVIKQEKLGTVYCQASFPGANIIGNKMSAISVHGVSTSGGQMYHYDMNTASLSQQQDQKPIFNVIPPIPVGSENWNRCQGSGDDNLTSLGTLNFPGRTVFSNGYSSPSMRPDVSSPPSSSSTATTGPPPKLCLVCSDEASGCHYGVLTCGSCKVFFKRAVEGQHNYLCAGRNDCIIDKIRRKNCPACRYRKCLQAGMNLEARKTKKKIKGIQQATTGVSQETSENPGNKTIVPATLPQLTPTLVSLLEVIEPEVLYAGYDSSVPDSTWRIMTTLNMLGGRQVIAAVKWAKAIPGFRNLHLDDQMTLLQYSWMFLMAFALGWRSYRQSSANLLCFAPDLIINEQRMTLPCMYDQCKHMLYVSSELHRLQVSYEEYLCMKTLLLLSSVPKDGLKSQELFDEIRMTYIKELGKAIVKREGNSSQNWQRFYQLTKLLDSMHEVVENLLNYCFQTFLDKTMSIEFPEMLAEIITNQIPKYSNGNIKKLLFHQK
Retinoic acid receptor RXR-alpha (Homo sapiens), sequence (P19793 whole entry, looked up): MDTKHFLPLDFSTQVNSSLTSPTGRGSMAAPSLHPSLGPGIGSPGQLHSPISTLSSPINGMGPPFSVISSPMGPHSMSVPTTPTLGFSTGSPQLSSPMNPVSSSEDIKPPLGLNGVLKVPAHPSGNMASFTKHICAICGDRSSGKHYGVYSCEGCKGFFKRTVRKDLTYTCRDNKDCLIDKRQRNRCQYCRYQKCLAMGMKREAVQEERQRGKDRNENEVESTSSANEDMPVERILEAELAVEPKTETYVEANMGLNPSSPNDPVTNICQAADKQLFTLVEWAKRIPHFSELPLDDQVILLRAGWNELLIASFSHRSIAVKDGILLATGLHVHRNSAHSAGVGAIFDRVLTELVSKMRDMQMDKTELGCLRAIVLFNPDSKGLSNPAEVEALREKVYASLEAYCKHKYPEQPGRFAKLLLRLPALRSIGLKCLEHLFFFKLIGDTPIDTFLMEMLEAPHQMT
Thyroid hormone receptor beta (Homo sapiens), sequence (P10828 whole entry, looked up): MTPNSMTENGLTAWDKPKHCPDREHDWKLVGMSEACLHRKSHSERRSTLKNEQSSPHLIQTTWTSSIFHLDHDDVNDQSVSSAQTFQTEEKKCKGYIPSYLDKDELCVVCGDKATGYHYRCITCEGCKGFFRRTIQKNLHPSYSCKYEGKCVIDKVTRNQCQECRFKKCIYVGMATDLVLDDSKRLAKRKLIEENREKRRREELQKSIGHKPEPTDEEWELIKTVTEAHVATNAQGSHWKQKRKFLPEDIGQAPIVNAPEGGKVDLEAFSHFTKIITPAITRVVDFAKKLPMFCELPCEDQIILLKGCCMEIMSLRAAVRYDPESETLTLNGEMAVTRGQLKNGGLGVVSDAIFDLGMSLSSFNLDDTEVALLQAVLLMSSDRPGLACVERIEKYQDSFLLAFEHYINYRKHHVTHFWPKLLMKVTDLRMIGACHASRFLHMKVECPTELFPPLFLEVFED
Peroxisome proliferator-activated receptor gamma (Homo sapiens), sequence (P37231 whole entry, looked up): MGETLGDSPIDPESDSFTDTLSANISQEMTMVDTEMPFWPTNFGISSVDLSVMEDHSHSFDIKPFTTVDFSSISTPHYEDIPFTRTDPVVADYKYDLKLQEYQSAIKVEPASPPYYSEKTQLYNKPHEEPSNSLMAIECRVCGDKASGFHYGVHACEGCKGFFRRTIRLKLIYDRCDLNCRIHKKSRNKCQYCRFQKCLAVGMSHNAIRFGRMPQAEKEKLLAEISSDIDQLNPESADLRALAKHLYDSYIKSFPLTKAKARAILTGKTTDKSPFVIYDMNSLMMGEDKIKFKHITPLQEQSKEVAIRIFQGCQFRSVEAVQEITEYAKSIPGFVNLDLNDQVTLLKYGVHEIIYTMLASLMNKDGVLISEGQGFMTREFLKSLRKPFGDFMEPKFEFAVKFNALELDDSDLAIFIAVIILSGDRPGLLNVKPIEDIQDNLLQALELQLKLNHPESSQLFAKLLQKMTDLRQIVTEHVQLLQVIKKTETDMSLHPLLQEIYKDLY
Nuclear receptor subfamily 1 group I member 2 (Rattus norvegicus), sequence (Q9R1A7 whole entry, looked up): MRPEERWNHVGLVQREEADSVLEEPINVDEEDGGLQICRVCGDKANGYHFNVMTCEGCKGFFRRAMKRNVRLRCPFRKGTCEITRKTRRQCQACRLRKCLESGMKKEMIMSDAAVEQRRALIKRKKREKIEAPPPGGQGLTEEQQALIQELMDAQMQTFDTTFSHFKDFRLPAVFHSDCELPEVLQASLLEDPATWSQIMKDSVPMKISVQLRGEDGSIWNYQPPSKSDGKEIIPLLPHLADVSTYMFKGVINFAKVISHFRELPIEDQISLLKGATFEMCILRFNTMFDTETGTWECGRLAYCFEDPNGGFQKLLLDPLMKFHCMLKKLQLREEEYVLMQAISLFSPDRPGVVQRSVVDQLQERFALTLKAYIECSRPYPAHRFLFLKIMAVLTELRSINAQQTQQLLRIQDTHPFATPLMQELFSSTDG
Vitamin D3 receptor (Homo sapiens), sequence (P11473 whole entry, looked up): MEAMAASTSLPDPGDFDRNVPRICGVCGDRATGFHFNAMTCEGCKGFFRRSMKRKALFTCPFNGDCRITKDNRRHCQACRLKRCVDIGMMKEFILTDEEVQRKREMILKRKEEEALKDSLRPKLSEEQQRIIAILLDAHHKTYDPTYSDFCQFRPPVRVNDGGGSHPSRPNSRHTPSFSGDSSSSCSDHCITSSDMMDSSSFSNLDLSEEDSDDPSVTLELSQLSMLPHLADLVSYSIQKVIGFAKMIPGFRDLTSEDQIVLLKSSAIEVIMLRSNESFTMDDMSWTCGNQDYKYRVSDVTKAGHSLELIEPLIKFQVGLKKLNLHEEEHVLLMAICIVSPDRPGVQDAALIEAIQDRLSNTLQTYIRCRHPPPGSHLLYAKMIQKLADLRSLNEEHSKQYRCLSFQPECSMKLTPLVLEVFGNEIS
Estrogen receptor (Homo sapiens), sequence (P03372 whole entry, looked up): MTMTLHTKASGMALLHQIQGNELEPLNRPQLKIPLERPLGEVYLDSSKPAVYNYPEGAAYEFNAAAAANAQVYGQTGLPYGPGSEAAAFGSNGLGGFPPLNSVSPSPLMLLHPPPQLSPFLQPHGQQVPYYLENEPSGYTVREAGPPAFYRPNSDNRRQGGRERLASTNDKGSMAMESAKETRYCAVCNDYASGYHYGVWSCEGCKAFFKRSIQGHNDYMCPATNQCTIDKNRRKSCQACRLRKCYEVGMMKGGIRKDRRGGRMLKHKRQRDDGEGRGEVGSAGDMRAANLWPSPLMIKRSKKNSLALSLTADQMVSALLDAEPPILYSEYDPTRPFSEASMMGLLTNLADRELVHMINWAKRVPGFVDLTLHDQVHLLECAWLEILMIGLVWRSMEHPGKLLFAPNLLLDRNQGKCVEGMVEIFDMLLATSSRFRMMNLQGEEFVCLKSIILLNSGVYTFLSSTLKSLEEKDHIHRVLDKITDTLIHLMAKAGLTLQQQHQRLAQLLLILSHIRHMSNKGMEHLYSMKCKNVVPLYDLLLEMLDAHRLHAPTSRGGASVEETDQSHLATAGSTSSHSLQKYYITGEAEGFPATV

CC1(C)CC(OC(=O)CCCCCCCCC(=O)OC2CC(C)(C)NC(C)(C)C2)CC(C)(C)N1
-2.95%: max response [7]
5.99%: max response [10]
inactive: Potency [1] | activation [2] -2.43% | Potency [3] | outcome [5] | outcome [6] | Potency [8] | Potency [9] | max response [11] -19.6% | activation [12] 0.228% | max response [13] -4.12% | Potency [14] | max response [15] -3.17% | max response [16] -10.1% | Potency [17] | max response [18] -0.828% | outcome [19]
5.94%: max response [4]

CCCCCCCCCCCCCCCC
inactive: Potency [1] | Potency [3] | outcome [5] | Potency [8] | Potency [9] | max response [11] -1.47% | activity change % (negative = inhibition) [20] -0.344% | activation [12] 0.0152% | max response [13] 0.236% | Potency [14] | max response [15] -4.36% | Potency [17] | max response [18] 1.98% | outcome [19]
55.6%: max response [4]
0.581%: max response [7]
-21.5%: max response [10]

COCCO
-8.45% and -6.73%: max response [10]
37%: max response [4]
inactive: Potency [1] | activation [2] 2.41% and 1.59% | Potency [3] | outcome [5] | outcome [6] | Potency [8] | max response [11] 16.3% and -4.97% | activation [12] -1.11% and -0.165% | max response [13] -2.01% and -0.724% | Potency [14] | max response [15] -7.73% and 3.37% | max response [16] -2.14% and 3.11% | Potency [17]
-5.91% and 1.76%: max response [7]

O=S(=O)(O)c1ccc(N=Nc2cc(S(=O)(=O)O)c3ccccc3c2O)c2ccccc12
26.6%: max response [4]
-24.8%: max response [7]
active: Potency [16] 44.7 µM | Potency [17] 39.8 µM
inactive: activation [2] -5.27% | Potency [3] | outcome [5] | outcome [6] | Potency [8] | Potency [9] | max response [11] 4.36% | activation [12] 3.98% | max response [13] -9.4% | Potency [14] | max response [18] -7.09% | outcome [19]
4.4%: max response [10]

CCCC/C=C/CCCCO
inactive: Potency [1] | activation [2] -4.1% | Potency [3] | outcome [5] | outcome [6] | Potency [8] | Potency [9] | max response [11] -16.5% | activity change % (negative = inhibition) [20] 0.772% | activation [12] -0.731% | max response [13] -1.7% | Potency [14] | max response [15] 0.665% | max response [16] -11.8% | Potency [17] | max response [18] -2.13% | outcome [19]
-14.6%: max response [7]
-7.43%: max response [10]

CCCCC/C=C\C/C=C\CCCCCCCC(=O)OC
inactive: Potency [1] | outcome [5] | Potency [8] | max response [11] -5.56% | activity change % (negative = inhibition) [20] -14.4% | activation [12] 1.77% | max response [13] -0.289% | max response [15] -4.45% | max response [16] -12.5% | Potency [17] | max response [18] -0.654% | outcome [19]
10.1%: max response [4]
-7.14%: max response [7]
7.06%: max response [10]

Fc1ccc(Br)cc1
inactive: Potency [1] | activation [2] 9.16% | Potency [3] | outcome [6] | Potency [8] | Potency [9] | max response [11] 4.33% | activation [12] 2.85% | max response [13] -2.75% | Potency [14] | max response [15] -9.66% | Potency [17] | max response [18] -1.72% | outcome [19]
4.76%: max response [7]
-8.4%: max response [10]

COC(=O)C(C)Oc1ccc(Oc2ncc(C(F)(F)F)cc2Cl)cc1 (stereo unspecified)
-16.8%: max response [4]
5.42%: max response [10]
inactive: Potency [1] | outcome [6] | Potency [9] | max response [11] -74.4% | activation [12] 0.251% | max response [13] 0.508% | max response [15] -10.2% | Potency [17] | max response [18] -3.2% | outcome [19]

O=C(Cl)c1ccc(C(=O)Cl)cc1
-9.41%: max response [4]
-14.3%: max response [10]
-3.06%: max response [7]
inactive: Potency [1] | Potency [3] | outcome [6] | Potency [8] | Potency [9] | max response [11] 2.6% | activity change % (negative = inhibition) [20] 0.623% | activation [12] -0.806% | max response [13] -0.543% | Potency [14] | max response [15] -8.12% | max response [16] -8.26% | Potency [17] | max response [18] -1.54% | outcome [19]

CCCCOCCOCCOC(C)=O
inactive: Potency [1] | activation [2] -1.04% | Potency [3] | outcome [5] | outcome [6] | Potency [8] | Potency [9] | activity change % (negative = inhibition) [20] -10.2% | activation [12] -2.27% | max response [13] -0.313% | Potency [14] | max response [15] -1.74% | max response [16] 5.77% | Potency [17] | max response [18] -2.22% | outcome [19]
11.1%: max response [4]
-16.2%: max response [7]

CCCCOCCOCCO
1.46%: max response [10]
inactive: Potency [1] | activation [2] -5.88% | Potency [3] | outcome [5] | outcome [6] | Potency [8] | Potency [9] | max response [11] -25.6% | activity change % (negative = inhibition) [20] 15.3% | activation [12] 0.311% | max response [13] -0.568% | Potency [14] | max response [15] 3.56% | max response [16] -12.6% | Potency [17] | max response [18] -2.42% | outcome [19]
-10.9%: max response [7]
